Bioassay records: PubChem, Broad Institute
Many of the other results were omitted from the sample, so hits are more common in it than they were.
BL2 CD40 inh = CD40 pathway inhibition in BL2 cells. actives 0.94% (n = 83,000). inhibition, % at 10 µM. BL2 NF-kB luciferase reporter, CD40L-induced, 4 h;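 active = mean inhibition of at least 50% with a set share of replicates also reaching that level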
Hits are given with their value; . = inactive; + = active, no number; [ ] = another dose, or the depositor's remark.

SMILES | BL2 CD40 inh
CC(C)NC(=O)N1[C@H](CO)[C@H](c2ccc(C#CC3CCCCC3)cc2)[C@@H]1C#N | .
COc1cccc(NC(=O)CN(C)C(=O)c2cc(S(=O)(=O)N3CCCCC3)ccc2Cl)c1 | .
O=C(c1cc(-c2ccc3c(c2)OCO3)on1)N1CCN(c2ccccc2)CC1 | .
O=C(COc1ccc(Cl)cc1)N1N=C(c2cccs2)CC1c1ccco1 (centres undefined) | .
O=S(=O)(c1ccc(NCCOCCO)nc1)N1CCCCC1 | .
Cn1cnc(CCNC(=O)C[C@@H]2CC[C@@H]3[C@H](COC[C@@H](O)CN3C(=O)Nc3ccc(C(F)(F)F)cc3)O2)c1 | 51.7[25 µM]
COc1ccc(C[C@H]2CCc3cnnn3COC[C@H](CC(C)C)NC2=O)cc1 | .
COc1ccc(S(=O)(=O)Nc2ccc3c(c2)C(=O)N([C@H](C)CO)C[C@H](C)[C@H](CN(C)Cc2ccc(C(F)(F)F)cc2)OCCCC[C@H](C)O3)cc1 | .
CN(C)C(=O)c1cc(-c2ccccc2)no1 | .
O=C(c1cc(-c2ccc3c(c2)OCO3)on1)N1CCOCC1 | 48
Cc1ccccc1C(=O)Nc1c(C(=O)N(CCN(C)C)Cc2ccco2)oc2ccccc12 | .
Cc1cc(N)ncc1[N+](=O)[O-] | .
COCC#Cc1ccc([C@H]2[C@@H](CO)N3C(=O)CN(C(=O)C4CCCC4)C[C@H]23)cc1 | .
COc1cccc(Nc2nc(-c3ccc4c(c3)OCCO4)cs2)c1 | .
COc1ccc(S(=O)(=O)Nc2ccc3c(c2)C(=O)N([C@@H](C)CO)C[C@@H](C)[C@H](CN(C)Cc2ccc(C(F)(F)F)cc2)OCCCC[C@H](C)O3)cc1 | .
N#C[C@@H]1[C@H](c2ccc(C#CC3CCCC3)cc2)[C@@H](CO)N1C(=O)Nc1ccc(F)cc1 | 48
O=C(C1CCCC1)N1CC(=O)N2[C@H](CO)[C@@H](c3ccc(C#CCc4ccccc4)cc3)[C@H]2C1 | .
C[C@@H]1CN([C@H](C)CO)C(=O)CCCn2cc(nn2)CO[C@@H]1CN(C)CC1CCCCC1 | .
N#C/C(=C(/O)c1ccc(F)cc1)c1nc2ccccc2s1 | .
N#C[C@@H]1[C@H](c2ccc(C#CC3CCCCC3)cc2)[C@H](CO)N1C(=O)Nc1ccc(F)cc1 | 84[25 µM]
Cc1ccccc1S(=O)(=O)N1[C@H](C#N)[C@H](c2ccc(C#CC3CCCCC3)cc2)[C@H]1CO | 48.4
Cc1ccccc1S(=O)(=O)N1[C@H](C#N)[C@@H](c2ccc(C#CC3CCCCC3)cc2)[C@@H]1CO | .
COc1cccc(C#Cc2ccc([C@@H]3[C@@H](C#N)N(C(=O)C4CCCC4)[C@@H]3CO)cc2)c1 | .
O=C(O)C1CCCCC1C(=O)NC1C2CC3CC(C2)CC1C3 (centres undefined) | .
CC[N+]1(C)CCC(O)(c2ccc(OC)cc2)C(C(=O)c2ccc(OC)cc2)C1 (centres undefined) | 97.2
SMILES | BL2 CD40 inh
O=C(C[C@@H]1CC[C@H]2[C@@H](COC[C@H](O)CN2Cc2cc(F)ccc2F)O1)NCc1ccc(Oc2ccccc2)cc1 | .
CCCCN(C(=O)CC1CCCC1)c1c(N)n(CCC)c(=O)[nH]c1=O | .
CCc1cc2ccc(OC)cc2nc1SCC(=O)NNC(C)=O | .
c1ccc(OCCSc2nnc3sc4ccccc4n23)cc1 | 87
Cn1ccc2cc3c(cc21)CCN3C(=O)Nc1cccnc1 | +[25 µM]
Cc1cc(NCCCN2CCOCC2)n2c(nc3ccccc32)c1C#N | .
COC(=O)c1ccccc1NC(=O)c1noc2c1CCCC2 | .
NNC(=O)CCN1CCCCC1 | .
COc1ccc(-c2ccc(OC)c(OC)c2OC)c(OC)c1OC | .
CC(=NNC(=S)Nc1ccc(C)cc1)c1ccccn1 | 77.5
Cc1ccc(C)n1-c1ccc(C(=O)NN)s1 | .
CC(=O)Nc1ccc(C)cc1NC(C)=O | .
O=C(Nc1ccc(Oc2ccccc2)cc1)C1CCN(c2ncccn2)CC1 | .
Cc1nnc(SCC(=O)NC2CCCC(C)C2C)n1N (centres undefined) | .
COc1ccc(NC(=O)Nc2ccc3c(c2)C(=O)N([C@H](C)CO)C[C@@H](C)[C@H](CN(C)Cc2ccc(C(F)(F)F)cc2)OCCCC[C@H](C)O3)cc1 | .
COc1ccc(NC(=O)N(C)C[C@@H]2OCc3cnnn3CCCC(=O)N([C@@H](C)CO)C[C@H]2C)c(OC)c1 | .
CCS(=O)(=O)Nc1ccc2c(c1)C(=O)N(C)[C@@H]1CC[C@H](CC(=O)N[C@@H]3CCN(Cc4ccccc4)C3)O[C@H]1CO2 | .
COc1ccc(C(CNC(=O)c2cccc(S(=O)(=O)Nc3ccc(F)cc3)c2)N(C)C)cc1 (centres undefined) | .
CC(C)(C)c1ccc(OCCC(=O)OCC(=O)Nc2ccc(N3CCOCC3)cc2)cc1 | .
O=C(COC(=O)c1cccc(S(=O)(=O)NCc2ccccc2)c1)NC1CC1 | .
CC(C)[C@@H](C)NC(=O)N(C)C[C@H]1OCc2ccccc2-c2ccccc2C(=O)N([C@@H](C)CO)C[C@@H]1C | .
COc1ccc(CC(=O)OCC(=O)NCc2ccco2)cc1 | .
CN(C)C(=O)c1ccc(-c2cc(C(F)(F)F)n(C)n2)s1 | .
COc1ccc(/C=N/NC(=O)CCn2cnc3ccccc32)cc1 | .
Cn1cnc(CCNC(=O)C[C@@H]2CC[C@@H]3[C@H](COC[C@H](O)CN3C(=O)Nc3ccc(C(F)(F)F)cc3)O2)c1 | .
SMILES | BL2 CD40 inh
CCOC(=O)N=S(N)(=O)c1ccccc1 (centres undefined) | .
Cc1cccc(OCc2occc2C(=O)Nc2cccc(-n3cnnn3)c2)c1 | .
COc1ccc(S(=O)(=O)N(C)C[C@H]2Oc3ccc(NC(=O)Nc4ccc(C(F)(F)F)cc4)cc3C(=O)N([C@H](C)CO)C[C@H]2C)cc1 | 66[25 µM]
COc1ccc(S(=O)(=O)N(C)c2ccccc2)c2cccnc12 | .
CCOC(=O)c1c(SCCN2CCCC2)n(-c2ccccc2)c(=S)n(-c2ccccc2)c1=O | 51
O=C(C1CC1)N1C[C@@H]2[C@H](c3ccccc31)[C@H](CO)N2C(=O)c1ccccc1 | .
COc1ccccc1S(=O)(=O)N(C)C[C@@H]1OCc2ccccc2-c2ccccc2C(=O)N([C@@H](C)CO)C[C@@H]1C | .
C[C@H]1CN([C@@H](C)CO)C(=O)Cc2cc(NS(=O)(=O)c3cccs3)ccc2O[C@@H]1CN(C)Cc1ccc(Cl)c(Cl)c1 | 56.9
Cc1nc2cc(CO)ccc2n1C | .
Cc1ccc(S(=O)(=O)CS(=O)(=O)c2ccc(C)cc2)cc1 | .
N#C[C@H]1[C@H](c2ccc(C#CC3CCCCC3)cc2)[C@H](CO)N1C(=O)Nc1ccc(F)cc1 | 51[25 µM]
c1ccc2c(c1)CCCN2c1nc2ccccc2n2cnnc12 | .
Cc1ccc(NC(=O)c2ccc3c(c2)OCCO3)nc1 | 63.8
CCCn1c(=O)c2ccccc2n2c(SCCOc3ccccc3)nnc12 | .
CCCNC(=O)N1[C@H](C#N)[C@@H](c2ccc(-c3ccccc3F)cc2)[C@@H]1CO | .
Cc1noc(C)c1C(=O)N1CCN(S(=O)(=O)c2cccs2)CC1 | .
COc1ccc(/C=N\n2nnc3ccccc32)cc1 | 58
CC(C)NC(=O)N1[C@H](C#N)[C@@H](c2ccc(C#CC3CCCCC3)cc2)[C@@H]1CO | .
CCCCNC(=O)C1(C)CCN1C(=O)c1cc(-c2cccs2)oc1C (centres undefined) | 105
CCCCNC(=O)C1(C)CCN1C(=O)c1ccc(C)c(F)c1 (centres undefined) | .
CC[n+]1c(/C=C(/C)SC)sc2ccccc21 | .
O=C(OCC(=O)N1CCN(c2ccccc2)CC1)C1CCCN1S(=O)(=O)c1ccc(Cl)cc1 (centres undefined) | .
O=C1C=CC(=O)c2c(O)c(N3CCN(CCOCCO)CC3)c(Br)c(O)c21 | 85
O=C(Nc1ccc2[nH]ccc2c1)c1cccs1 | .
CN(CCOc1ccccc1)C(=O)c1cc([N+](=O)[O-])ccc1N1CCOCC1 | .
COc1ccc(NC(=O)COC(=O)c2ccc3ccccc3n2)cc1 | .
